Experimental data taken from PubChem BioAssay (EPA / NIEHS).
Activity calls are given as the source filed them. How the source made its calls: active means hit-call score of the fitted dose curve at least 0.9, where 1 is the maximum; inactive means score below 0.9.

How the values were obtained:
[1] = read-out: Monokine induced gamma interferon (MIG), CXCL9 (gene 4283); assay: BSK_BE3C_MIG: BioMAP Diversity Plus: BE3C Assay for Monokine induced gamma interferon (MIG) Biomarker Activity (AID 2283035); conditions: primary human bronchial epithelial cells; actives raise or lower the signal;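 further: MIG protein measured by ELISA in BE3C cultures after 24 h of dosing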
Outline: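 hu bronchial epithelial 1° cells, 24 h cpd; MIG by ELISA; bidirectional fit, DMSO = baseline.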

[2] = read-out: Transforming growth factor beta 1 (TGFb1), TGFB1 (gene 7040); assay: BSK_BE3C_TGFb1: BioMAP Diversity Plus: BE3C Assay for Transforming growth factor beta 1 (TGFb1) Biomarker Activity (AID 2283036;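 further: TGF-b1 protein level measured by ELISA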); conditions: primary human bronchial epithelial cells; actives raise or lower the signal
Outline: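 TGF-b1 measured via ELISA, 24 h after chemical dosing of human bronchial epithelial cells (BE3C). Overt cytotoxicity assessed in parallel by SRB (0.1%, TCA-fixed, 560 nm); analysis bidirectional relative to DMSO.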

[3] = read-out: Plasminogen activator inhibitor-1 (PAI1), SERPINE1 (gene 5054); assay: BSK_BE3C_PAI1: BioMAP Diversity Plus: BE3C Assay for Plasminogen activator inhibitor-1 (PAI1) Biomarker Activity (AID 2283037); conditions: primary human bronchial epithelial cells; actives raise or lower the signal
Outline: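 In this multiplexed primary-cell system, bronchial epithelial cells receive test chemical and are sampled at 24 h. PAI-1 is read by ELISA, with DMSO serving as negative control for bidirectional fitting.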

[4] = read-out: urokinase plasminogen activator (uPA), PLAU (gene 5328); assay: BSK_BE3C_uPA: BioMAP Diversity Plus: BE3C Assay for urokinase plasminogen activator (uPA) Biomarker Activity (AID 2283038); conditions: primary human bronchial epithelial cells; actives raise or lower the signal
Outline: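 Bronchial epithelial cells (human, primary); chemical 24 h; uPA by ELISA; bidirectional fit vs DMSO. SRB (0.1%, after 10% TCA fixation, 560 nm) in parallel cultures for cytotoxicity.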

[5] = read-out: Urokinase-type plasminogen activator receptor (uPAR), PLAUR (gene 5329); assay: BSK_BE3C_uPAR: BioMAP Diversity Plus: BE3C Assay for Urokinase-type plasminogen activator receptor (uPAR) Biomarker Activity (AID 2283039); conditions: primary human bronchial epithelial cells; actives raise or lower the signal;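 further: uPAR protein level measured by ELISA on the cells; cells exposed to compound for one day before measurement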
Outline: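 Chemically treated human bronchial epithelial cells (lung primary) are assayed for uPAR by ELISA after 24 h, with data fitted in both directions using DMSO as negative control.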

[6] = read-out: Interleukin-6 (IL6), IL6 (gene 3569); assay: BSK_CASM3C_IL6: BioMAP Diversity Plus: CASM3C Assay for Interleukin-6 (IL6) Biomarker Activity for (AID 2283040); conditions: primary human coronary artery smooth muscle cells; actives raise or lower the signal
[7] = read-out: Tissue plasminogen activator (tPA), PLAT (gene 5327); assay: BSK_BE3C_tPA: BioMAP Diversity Plus: BE3C Assay for Tissue plasminogen activator (tPA) Biomarker Activity (AID 2283041); conditions: primary human bronchial epithelial cells; actives raise or lower the signal;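 further: tPA level quantified by ELISA one day after compound addition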
Outline: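 Using human lung primary bronchial epithelial cells, tPA was measured by ELISA 24 h after dosing; data fitted relative to DMSO.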

[8] = read-out: Interleukin-8 (IL8), CXCL8 (gene 3576); assay: BSK_CASM3C_IL8: BioMAP Diversity Plus: CASM3C Assay for Interleukin-8 (IL8) Biomarker Activity (AID 2283042); conditions: primary human coronary artery smooth muscle cells; actives raise or lower the signal;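 further: IL-8 protein level quantified by ELISA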
[9] = read-out: Human Leukocyte Antigen - DR isotype (HLADR), HLA-DRA (gene 3122); assay: BSK_CASM3C_HLADR: BioMAP Diversity Plus: CASM3C Assay for Human Leukocyte Antigen - DR isotype (HLADR) Biomarker Activity (AID 2283043); conditions: primary human coronary artery smooth muscle cells; actives raise or lower the signal;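 further: cell-surface HLA-DR protein level quantified by ELISA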
[10] = read-out: Macrophage colony-stimulating factor (MCSF), CSF1 (gene 1435); assay: BSK_CASM3C_MCSF: BioMAP Diversity Plus: CASM3C Assay for Macrophage colony-stimulating factor (MCSF) Biomarker Activity (AID 2283044); conditions: primary human coronary artery smooth muscle cells; actives raise or lower the signal;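 further: M-CSF protein amount quantified by ELISA after 24 h exposure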
[11] = read-out: Low-density lipoprotein receptor (LDLR), LDLR (gene 3949); assay: BSK_CASM3C_LDLR: BioMAP Diversity Plus: CASM3C Assay for Low-density lipoprotein receptor (LDLR) Biomarker Activity (AID 2283045); conditions: primary human coronary artery smooth muscle cells; actives raise or lower the signal;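 further: LDLR protein level on the cell surface quantified by ELISA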
[12] = read-out: Monocyte Chemoattractant Protein-1 (MCP1), CCL2 (gene 6347); assay: BSK_CASM3C_MCP1: BioMAP Diversity Plus: CASM3C Assay for Monocyte Chemoattractant Protein-1 (MCP1) Biomarker Activity (AID 2283046); conditions: primary human coronary artery smooth muscle cells; actives raise or lower the signal;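 further: MCP-1 level quantified by ELISA 24 h after dosing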
[13] = BSK_CASM3C_Proliferation: Cell Proliferation Assessment in the BioMAP Diversity Plus: CASM3C Assay (AID 2283047); conditions: primary human coronary artery smooth muscle cells;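 further: sulforhodamine B total protein stain as relative cell number at 560 nm; sub-confluent cells exposed 48 h before staining; fitted both ways against DMSO so gain or loss of cell number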
[14] = read-out: Monokine induced gamma interferon (MIG), CXCL9 (gene 4283); assay: BSK_CASM3C_MIG: BioMAP Diversity Plus: CASM3C Assay for Monokine induced gamma interferon (MIG) Biomarker Activity (AID 2283048); conditions: primary human coronary artery smooth muscle cells; actives raise or lower the signal;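 further: MIG protein level measured by ELISA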
[15] = read-out: serum amyloid A (SAA), SAA1 (gene 6288); assay: BSK_CASM3C_SAA: BioMAP Diversity Plus: CASM3C Assay for serum amyloid A (SAA) Biomarker Activity (AID 2283049); conditions: primary human coronary artery smooth muscle cells; actives raise or lower the signal;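 further: SAA protein level quantified by ELISA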
[16] = BSK_CASM3C_SRB: Viability Assessment in the BioMAP Diversity Plus: CASM3C Assay (AID 2283050); conditions: primary human coronary artery smooth muscle cells;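 further: total protein by SRB staining as cytotoxicity measure in parallel cultures; cells exposed to compound for 24 h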
[17] = read-out: Thrombomodulin, THBD (gene 7056); assay: BSK_CASM3C_Thrombomodulin: BioMAP Diversity Plus: CASM3C Assay for Thrombomodulin Biomarker Activity (AID 2283051); conditions: primary human coronary artery smooth muscle cells; actives raise or lower the signal;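 further: thrombomodulin protein level measured by ELISA 24 h after dosing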
[18] = read-out: Tissue Factor, F3 (gene 2152); assay: BSK_CASM3C_TissueFactor: BioMAP Diversity Plus: CASM3C Assay for Tissue Factor Biomarker Activity (AID 2283052); conditions: primary human coronary artery smooth muscle cells; actives raise or lower the signal;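 further: cell surface tissue factor protein level read by ELISA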
[19] = read-out: Interferon-gamma inducible Protein 10 (IP10), CXCL10 (gene 3627); assay: BSK_hDFCGF_IP10: BioMAP Diversity Plus: hDFCGF Assay for Interferon-gamma inducible Protein 10 (IP10) Biomarker Activity (AID 2283053); conditions: primary human foreskin fibroblasts; actives raise or lower the signal
Outline: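 Chemical-treated human skin fibroblasts (primary) were sampled at 24 h for IP-10 by ELISA. Both increases and decreases relative to DMSO were scored.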

[20] = read-out: Urokinase-type plasminogen activator receptor (uPAR), PLAUR (gene 5329); assay: BSK_CASM3C_uPAR: BioMAP Diversity Plus: CASM3C Assay for Urokinase-type plasminogen activator receptor (uPAR) Biomarker Activity (AID 2283054); conditions: primary human coronary artery smooth muscle cells; actives raise or lower the signal;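 further: cell-surface uPAR protein level quantified by ELISA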

Measured: AC50

CCCCCCCCCCCCc1ccccc1
inactive: all assays above

NC(=O)NO
not listed: [5]
inactive: all other assays above

O=c1[nH]c2ccc(S(=O)CCN3CCC(Cc4ccc(F)cc4)CC3)cc2o1 (configuration not stated)
inactive: all assays above

Cc1c(-c2cccnc2)c2ccccc2n1CCCCC(=O)O
active: [9] 3.97 µM
inactive: all other assays above

C1=CCCC=CCCC=CCC1
inactive: all assays above

CC(C)CCO
inactive: all assays above

CC(C)CC(C)(O)C#CC(C)(O)CC(C)C (configuration not stated)
not listed: [4]
inactive: all other assays above

CCOC(=O)c1ccc(C2CCC(NC[C@H](O)COc3ccc(O)c(NS(C)(=O)=O)c3)CC2)cc1 (some centres not stated)
active: [4] 14.9 µM | [9] 30.8 µM | [10] 24.2 µM | [11] 11.2 µM | [13] 26.9 µM | [16] 15.7 µM | [17] 18.7 µM | [19] 21.8 µM
not listed: [5]
inactive: all other assays above

CCNc1ccccc1
not listed: [4]
inactive: all other assays above

Cc1ccc(N)cc1O
active: [17] 11.2 µM
not listed: [5]
inactive: all other assays above

O=c1n(CC2CO2)c(=O)n(CC2CO2)c(=O)n1CC1CO1 (configuration not stated)
active: [9] 15.3 µM | [13] 1.85 µM
not listed: [4]
inactive: all other assays above

O=C(NS(=O)(=O)/C=C/c1ccccc1)c1ccc(F)cc1Cl
active: [13] 6.8 µM
not listed: [5]
inactive: all other assays above

CC/C(=C\C(=N/O)C(N)=O)C(C)[N+](=O)[O-] (configuration not stated)
active: [9] 22.3 µM
not listed: [5]
inactive: all other assays above
